CHT block – human CHT choline transport inhibition | hit rate 0.86% among 310,000 | CHT-expressing cells, membrane potential dye, choline response; hits give low values | B-score at 10 µM;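 active means B-score over 3 SD under the library average, and starting fluorescence ratio not unusually high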;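 further: choline stimulus applied at its EC90 after an EC20 pre-addition; B-score computed on integrated fluorescence ratio after choline addition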
TMEM16A inh – inhibitors of mouse TMEM16A calcium-activated chloride channel; Q8BHY3; HEK293 TMEM16A/YFP iodide influx fluorescence, ionomycin; normalized B-score (activity score, 25-100; higher = stronger inhibition) at 10 µM; hit rate 1.2% among 310,000;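 active means ratio plate-corrected score three or more library SD toward inhibition, starting fluorescence score within five deviations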;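 further: score derived from kinetic fluorescence span divided by baseline fluorescence per well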
Target sequence (Q8BHY3 whole entry, looked up): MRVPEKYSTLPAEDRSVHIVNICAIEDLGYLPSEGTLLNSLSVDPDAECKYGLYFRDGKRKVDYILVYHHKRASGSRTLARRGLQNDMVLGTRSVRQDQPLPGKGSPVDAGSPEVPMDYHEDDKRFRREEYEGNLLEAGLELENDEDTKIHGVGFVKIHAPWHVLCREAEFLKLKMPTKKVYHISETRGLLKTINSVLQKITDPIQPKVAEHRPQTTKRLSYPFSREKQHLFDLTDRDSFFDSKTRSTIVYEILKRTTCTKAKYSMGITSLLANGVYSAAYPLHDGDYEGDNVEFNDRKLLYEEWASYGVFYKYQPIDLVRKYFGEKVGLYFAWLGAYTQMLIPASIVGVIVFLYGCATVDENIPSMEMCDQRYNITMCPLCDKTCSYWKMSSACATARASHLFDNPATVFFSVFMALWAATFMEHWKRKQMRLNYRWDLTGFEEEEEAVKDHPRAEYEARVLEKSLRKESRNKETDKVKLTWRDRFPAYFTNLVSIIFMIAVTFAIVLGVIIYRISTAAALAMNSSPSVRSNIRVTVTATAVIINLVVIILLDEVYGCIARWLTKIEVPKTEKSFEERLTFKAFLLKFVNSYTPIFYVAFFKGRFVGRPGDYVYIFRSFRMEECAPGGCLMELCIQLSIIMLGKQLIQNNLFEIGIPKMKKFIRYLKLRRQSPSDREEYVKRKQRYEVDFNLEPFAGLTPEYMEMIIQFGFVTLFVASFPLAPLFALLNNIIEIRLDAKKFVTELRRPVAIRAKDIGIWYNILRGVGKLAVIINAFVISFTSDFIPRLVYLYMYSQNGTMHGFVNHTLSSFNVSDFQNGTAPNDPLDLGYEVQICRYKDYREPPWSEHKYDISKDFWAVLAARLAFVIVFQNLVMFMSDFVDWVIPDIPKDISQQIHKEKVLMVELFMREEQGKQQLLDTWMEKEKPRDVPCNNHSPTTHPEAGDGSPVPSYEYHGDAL
ANO1 activ – activates or potentiates the mouse TMEM16A chloride channel | HEK293 TMEM16A/YFP-H148Q/I152L, iodide quench fluorescence; hits give low values | Q8BHY3 | hit rate 0.3% among 340,000 | B-score at 10 µM;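 active means fluorescence-ratio B-score plate-corrected deviation score at least 3 library SD below zero, with starting fluorescence score within 5 deviations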;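 further: channel opened by trigger with iodide after compound preincubation; score built on the fluorescence ratio of max minus min over baseline; more negative score means more quench and so TMEM16A activation or potentiation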
CHT allo act – allosterically activates the human high affinity choline transporter | Q9GZV3 | CHT-expressing cells, membrane potential dye, choline EC20; hits give high values; LV-AA mutant CHT in HEK293 cells | B-score at 10 µM | hit rate 0.49% among 310,000;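 active means initial fluorescence not abnormally high and integrated response B-score, plate-corrected, over 3 SD above library mean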
HDAC3 inh – human HDAC3 inhibition; O15379; inhibition, % at 8.3 µM; hit rate 0.15% among 320,000; recombinant HDAC3, fluorogenic peptide/trypsin coupled, fluorescence; in the data active means inhibition above about 26%, passing the limit was not always enough
PHOSPHO1 block – PHOSPHO1 (human) inhibition | Q8TCT1 | recombinant PHOSPHO1, absorbance phosphatase assay | inhibition, % at 13.3 µM | hit rate 1.1% among 290,000 | AID 1565; in the data active means inhibition above about 60%
TMEM16A reconf – TMEM16A (mouse) chloride channel inhibition, re-confirmation | shares compounds with TMEM16A inh | HEK293 TMEM16A/YFP-H148Q, iodide quench fluorescence; ionomycin added to raise cell calcium | inhibition, % at 10 µM | hit rate 39% among 2,300 | AID 652189;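 active means mean duplicate percent inhibition, scaled so buffer wells are 0 and the reference blocker 100, over three buffer SD above buffer mean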
HEK293 Ca mobil – counter-screen for TMEM16A inhibitors: effect on calcium mobilization. hit rate 2% among 2,300. shares compounds with TMEM16A inh. calcium response (% of ionomycin), % at 10 µM. TMEM16A/YFP HEK293, Fluo4 calcium mobilization;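 active means duplicate-averaged calcium signal over 20% of the ionomycin maximum, relative to buffer baseline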;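 further: each well's signal is peak minus trough fluorescence divided by its pre-addition baseline; 0% = buffer wells and 100% = ionomycin wells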
Parental YFP cnt – parental YFP-HEK293 iodide quench counter-screen activity. shares compounds with TMEM16A inh. ionomycin. YFP ratio F(max-min)/F0 at 10 µM. 2,300 tested, under 10 active;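 active means yellow fluorescent protein signal ratio exceeding the buffer control mean by over 5 SD of those controls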;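 further: ratio is mean of duplicate wells from kinetic YFP trace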
ClC-1 inh – rat ClC-1 inhibition, TMEM16A specificity screen; shares compounds with TMEM16A inh; CHO ClC-1-YFP, iodide influx fluorescence quench; iodide control reads 0, buffer control 100; ratio percent, % at 10 µM; 2,300 tested, under 10 active; AID 652236;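 active means duplicate-mean ratio percent above the mean of iodide-only control wells, which defines zero, plus 5 of their SD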;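 further: higher percent means stronger block of ClC-1 iodide influx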
* hit, by the source's call; i = inactive; ? = inconclusive; . = no result shown. Hits are enriched below; roughly 3.2% of the tested compounds scored in any of these assays.

SMILES	CHT block	TMEM16A inh	ANO1 activ	CHT allo act	HDAC3 inh	PHOSPHO1 block	TMEM16A reconf	HEK293 Ca mobil	Parental YFP cnt	ClC-1 inh
CC1C/C(=N/N=C2/NC(=O)CS2)CC(C)(C)C1 (centres undefined)	i	100*	i	i	-2	22	i	i	-1.2	-13
COc1ccc(C(=O)N/N=C/c2ccc(N(C)c3ccccc3)cc2)cc1	i	25*	i	i	-4	.	i	i	-1.1	2
O=C(NCCCn1ccnc1)c1cc(-c2ccc(Cl)cc2)nc2ccccc12	i	i	i	i	-12	42	.	.	.	.
O=C(Cn1ccc([N+](=O)[O-])n1)NCc1ccco1	i	i	i	i	2	3	.	.	.	.
O=C(C1=C(O)C(=O)N(CC2CCCO2)C1c1ccc(Cl)cc1)c1ccco1 (centres undefined)	i	i	i	i	5	35	.	.	.	.
CCOC(=O)c1sc(NC(=O)CSc2nc3c(cc2C#N)CCCCCC3)c(C#N)c1C	i	100*	i	i	-16	1	i	i	-1.5	-6
COc1ccc(CNCCc2ccccc2)cc1OCC(N)=O	i	i	i	i	4	18	.	.	.	.
COc1ccc(S(=O)(=O)Nc2cc(C)ccn2)cc1OC	i	i	i	i	-6	2	.	.	.	.
CC(=O)c1cccc(NC(=O)c2ccc3c(c2)C(=O)N(Cc2cccnc2)C3=O)c1	i	i	i	i	2	28	.	.	.	.
C=CCn1c(C(c2ccccc2)c2ccccc2)n[nH]c1=S	i	i	i	i	0	52	.	.	.	.
O=C(Nc1nnc(CSCc2ccc(Cl)cc2)s1)c1cccc([N+](=O)[O-])c1	i	25*	i	i	-7	1	i	i	-1.1	-6
Cc1oc(-c2ccc(Cl)cc2)nc1CN1CCC(C(=O)NCCCN2CCCC2=O)CC1	i	i	i	i	-3	-7	.	.	.	.
CCc1ccc(NSc2ccccc2[N+](=O)[O-])cc1	i	25*	i	i	8	7	i	i	-1.2	-2
CC(C)c1cc(C(=O)N2CCCC(CCC(=O)NCc3ccccc3F)C2)n(C)n1 (centres undefined)	i	100*	i	i	-6	50	i	i	-1.1	-16
COC(=O)CSc1nc(C)cc(Oc2ccccc2)n1	i	i	i	i	-1	10	.	.	.	.
O=C(O)CSc1nnc(COc2ccccc2)n1-c1ccccc1	i	i	i	i	-3	.	.	.	.	.
CC(=O)c1ccc(N2CCN(S(=O)(=O)c3ccc4c(c3)CC(C)N4C(C)=O)CC2)cc1 (centres undefined)	i	25*	i	i	2	23	26%*	i	-1.1	-22
C/C=C1\COC(C(=O)NCc2cccc(OC)c2OC)(C(F)(F)F)C=C1C=C1CCCCC1 (centres undefined)	i	25*	i	i	9	.	i	i	-1	-14
Cc1nc(NS(=O)(=O)c2ccc(Cl)s2)c2c3c(sc2n1)CCCC3	i	25*	i	i	1	14	17%*	i	-0.91	-26
O=S(=O)(Nc1nc2ccccc2nc1Nc1ccc(N2CCOCC2)cc1)c1cc(Cl)ccc1Cl	i	100*	i	i	-2	-12	42%*	26%*	-1	-10
CCCCCCCCN1[C@@H](CC(=O)OC)c2cc(F)ccc2S1(=O)=O	i	i	i	i	14	.	.	.	.	.
CC(C)(C)c1ccc(OCCOCCn2cnc3ccccc3c2=O)cc1	i	25*	i	i	?	10	20%*	i	-1.2	-10
Cc1cccc(OCc2nnc(N)s2)c1C	i	i	i	i	4	14	.	.	.	.
COC(=O)c1ccc(CSc2nnnn2-c2ccccc2)o1	i	100*	i	i	-2	-1	i	i	-0.91	-2
C=C(C)C1CC=C(C)/C(=N/NC(=O)CNc2ccc(OCC)cc2)C1 (centres undefined)	i	25*	i	i	2	4	i	i	-1.1	0
SMILES	CHT block	TMEM16A inh	ANO1 activ	CHT allo act	HDAC3 inh	PHOSPHO1 block	TMEM16A reconf	HEK293 Ca mobil	Parental YFP cnt	ClC-1 inh
CCOc1ccc(OCc2ccc(C(=O)OCc3ccccn3)o2)cc1	i	100*	i	i	5	-7	i	i	-1	-4
c1nc2sc3c(c2c2nnnn12)CCCC3	i	i	i	i	-3	-13	.	.	.	.
COc1ccccc1-c1n[nH]c(=S)o1	i	i	i	i	-13	14	.	.	.	.
N#CCSc1nnc(COc2ccccc2)n1-c1ccccc1	i	25*	i	i	-1	13	i	i	-1.1	6
O=C(Cn1cc(C(F)(F)F)ccc1=O)N/N=C/c1ccc(O)cc1	i	i	i	i	-7	-1	.	.	.	.
COc1cccc(Nc2nc(-c3cccc(N4C(=O)c5ccccc5C4=O)c3)cs2)c1	i	i	i	i	7	27	.	.	.	.
CC(C)(C)C(=O)Nc1ccc(C(=O)N/N=C/c2ccccc2OC(=O)c2ccc(Cl)cc2)cc1	i	i	i	i	4	-17	.	.	.	.
COc1ccccc1C(=O)NCCC(=O)Nc1ccc(C)cn1	i	i	i	i	-1	28	.	.	.	.
CN=C1S/C(=C\c2ccc(O)c(Br)c2)C(=O)N1C	.	25*	i	.	1	37	i	i	-1	-10
O=[N+]([O-])c1ccc(-c2nnc(-c3ccccc3)c(N3CCOCC3)n2)cc1	i	i	i	i	2	14	i	i	-1.2	-14
Cc1noc(C)c1S(=O)(=O)N(CC(=O)NCc1ccc(F)cc1)c1ccc(C(C)C)cc1	i	i	i	i	-7	23	.	.	.	.

Screening data deposited in PubChem by several laboratories.
